This passage reports growth results from PubChem BioAssay (NCI).

Structures are written as SMILES. Compounds without any hit were thinned out: in the full panel of roughly 83,000, 20% have a hit.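 Single-dose data. Exposure time 48 hours. Values below 10 considered active.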 A number with no mark means an inactive call. Calls of active or inactive are those of the source.

Some test systems named below: SK-MEL-2 melanoma; EKVX NSCLC; SN12C renal; UO-31 renal; TK-10 renal; ACHN renal; CAKI-1 renal; A498 renal; CCRF-CEM leukemia; MOLT-4 leukemia; SR leukemia; OVCAR-8 ovarian; OVCAR-5 ovarian; OVCAR-4 ovarian; SK-OV-3 ovarian; IGROV1 ovarian; OVCAR-3 ovarian; HS 578T breast; NCI/ADR-RES ovarian; RPMI-8226 leukemia.
What all share (assay): NCI-60 one-dose screen, 48 h (100 = growth as untreated, 0 = no growth, -100 = all killed)
Conditions in all cases: 10 µM unless noted

With `CCN(CC)CCOc1ccc(/C(=C(\C)c2ccc(F)c(OC)c2)c2ccc(Cl)cc2)cc1`, the growth was 67.7% with SK-MEL-2 melanoma; 56.4% with EKVX NSCLC; 38% in the assay on SN12C renal; 7.48% (active) in the assay on UO-31 renal; 49.5% with TK-10 renal; 25.8% in the assay with ACHN renal. Besides, the growth with CAKI-1 renal was 17.1%; in the assay on A498 renal it was 48.1%; with CCRF-CEM leukemia, 13.9%; with MOLT-4 leukemia it was -1.16% (active); in the assay with SR leukemia, -22.2% (active); with OVCAR-8 ovarian, 17.4%. The growth with OVCAR-5 ovarian was 40.9%; in the assay with OVCAR-4 ovarian, 26.6%; in the assay with SK-OV-3 ovarian, 54%; with IGROV1 ovarian, 29.7%; with OVCAR-3 ovarian it was 16.6%; in the assay on HS 578T breast it was 16%. In the assay on NCI/ADR-RES ovarian, the growth is 39.8%.
In the case of `C/C(=N\NC(N)=S)c1nc2ccc(Cl)cc2[nH]1`, the growth in the assay on SK-MEL-2 melanoma was 32.1%; in the assay with EKVX NSCLC, 63.3%; in the assay on SN12C renal, 48.5%; in the assay with UO-31 renal it was 41.9%; with TK-10 renal, 33.9%; in the assay with ACHN renal, 19.6%. In addition, the growth is 26.9% in the assay with CAKI-1 renal; 53.3% in the assay on A498 renal; 32.8% in the assay with CCRF-CEM leukemia; 30.4% in the assay on MOLT-4 leukemia; 30.5% with SR leukemia; 57.6% in the assay with RPMI-8226 leukemia. Besides, the growth is 39.1% in the assay on OVCAR-8 ovarian; 69.8% in the assay with OVCAR-5 ovarian; 47.1% in the assay with SK-OV-3 ovarian; 58.9% in the assay with IGROV1 ovarian; 50.1% in the assay on OVCAR-3 ovarian; 31.1% with NCI/ADR-RES ovarian.
On to `O=C1/C(=C/c2ccccc2[N+](=O)[O-])COc2ccc(O)c(O)c21`, for which the growth in the assay with SK-MEL-2 melanoma is 3.35% (active); in the assay with EKVX NSCLC, 7.9% (active); with SN12C renal, -29.1% (active); with UO-31 renal, -67.8% (active); in the assay with TK-10 renal it was 3.34% (active); with ACHN renal it was 3.22% (active). Moreover, the growth is 6.79% (active) with CAKI-1 renal; 77.4% in the assay on A498 renal; -2.4% (active) with CCRF-CEM leukemia; -8.56% (active) in the assay with MOLT-4 leukemia; 3.56% (active) in the assay with SR leukemia; 10.3% in the assay with OVCAR-8 ovarian. Also, the growth was -33% (active) in the assay on OVCAR-5 ovarian; 2.9% (active) in the assay on OVCAR-4 ovarian; 40.8% in the assay on SK-OV-3 ovarian; -6.14% (active) with IGROV1 ovarian; -63.2% (active) with OVCAR-3 ovarian; -0.42% (active) in the assay with HS 578T breast. Besides, the growth with NCI/ADR-RES ovarian is 5.96% (active).
For `Cc1c2c(cn1Cc1ccccc1)CCc1cn[nH]c1-2`, the growth is 96.4% in the assay with SK-MEL-2 melanoma; 99.1% in the assay on EKVX NSCLC; 98.3% with SN12C renal; 75.2% in the assay with UO-31 renal; 118% with TK-10 renal; 99.6% in the assay on ACHN renal. Further, the growth in the assay with CAKI-1 renal is 84.1%; with A498 renal, 108%; in the assay with CCRF-CEM leukemia, 77%; in the assay on MOLT-4 leukemia, 85.1%; with SR leukemia it was 51.6%; in the assay with RPMI-8226 leukemia, 70.8%. For the same compound, the growth in the assay on OVCAR-8 ovarian is 94.6%; with OVCAR-4 ovarian it was 81.3%; in the assay with SK-OV-3 ovarian it was 114%; in the assay with IGROV1 ovarian, 84.5%; with OVCAR-3 ovarian, 100%.
Turning to `COc1ccc(-c2cn(-c3cccc(C(=O)/C=C/c4cc(OC)c(OC)c(OC)c4)c3)c(=O)[nH]2)cc1`, the growth with SK-MEL-2 melanoma was -21.5% (active); in the assay on EKVX NSCLC, 6.73% (active); in the assay with SN12C renal it was 9.79% (active); in the assay with UO-31 renal, -33.9% (active); with TK-10 renal it was 60.8%; in the assay on ACHN renal, -49.9% (active). Also, the growth with CAKI-1 renal is -12.1% (active); in the assay with A498 renal, 62.8%; with CCRF-CEM leukemia, 6.11% (active); in the assay with MOLT-4 leukemia it was 3.77% (active); in the assay with SR leukemia it was -12.5% (active); in the assay on RPMI-8226 leukemia, -45.8% (active). Further, the growth in the assay on OVCAR-8 ovarian is 12.4%; in the assay on OVCAR-4 ovarian it was 25%; in the assay on SK-OV-3 ovarian, 31.6%; with IGROV1 ovarian, 8.71% (active); in the assay on OVCAR-3 ovarian, -13.6% (active).
Consider `Nc1ccc2c(S(=O)(=O)O)ccc(S(=O)(=O)O)c2c1`, for which the growth with SK-MEL-2 melanoma was 103%; with EKVX NSCLC it was 103%; with SN12C renal, 95.3%; in the assay with UO-31 renal, 81.6%; in the assay with TK-10 renal, 108%; in the assay with ACHN renal it was 96.4%. Moreover, the growth with CAKI-1 renal was 95.6%; in the assay with A498 renal it was 116%; in the assay with CCRF-CEM leukemia, 56.5%; with MOLT-4 leukemia it was 80.3%; in the assay with SR leukemia, 83.4%; with RPMI-8226 leukemia, 95.7%. The growth was 91.6% with OVCAR-8 ovarian; 99.9% in the assay on OVCAR-4 ovarian; 95.6% in the assay with SK-OV-3 ovarian; 82.5% with IGROV1 ovarian; 117% in the assay on OVCAR-3 ovarian.
With `NC(N)=N/N=C/c1ccc(Br)cc1`, the growth was 77.8% in the assay with SK-MEL-2 melanoma; 62.4% in the assay with EKVX NSCLC; 62.1% in the assay on SN12C renal; 47.4% with UO-31 renal; 13.9% in the assay with TK-10 renal; 44.5% in the assay on ACHN renal. The growth was 27.1% in the assay on CAKI-1 renal; 44.8% in the assay with A498 renal; 32.6% in the assay on CCRF-CEM leukemia; 38.9% with MOLT-4 leukemia; 18.4% with SR leukemia; 21.5% in the assay with RPMI-8226 leukemia. Moreover, the growth with OVCAR-5 ovarian was 73.5%; with SK-OV-3 ovarian, -19.4% (active); with IGROV1 ovarian, 19.3%; with OVCAR-3 ovarian it was 62.3%; in the assay on HS 578T breast, 67.5%; in the assay on NCI/ADR-RES ovarian it was 28.2%.
Turning to `CC12CC(C#N)CCC1O2` (stereo unspecified), the growth with SK-MEL-2 melanoma was 116%; with EKVX NSCLC, 120%; with SN12C renal, 105%; with UO-31 renal it was 96%; in the assay with TK-10 renal it was 119%; with ACHN renal it was 101%. The growth in the assay on CAKI-1 renal is 111%; in the assay with A498 renal, 121%; with CCRF-CEM leukemia it was 92.4%; with MOLT-4 leukemia, 96.2%; with SR leukemia, 98.9%; in the assay on RPMI-8226 leukemia, 106%. Further, the growth in the assay on OVCAR-8 ovarian is 105%; in the assay with OVCAR-5 ovarian, 105%; in the assay with SK-OV-3 ovarian it was 115%; with IGROV1 ovarian, 99.2%; in the assay on OVCAR-3 ovarian it was 117%; in the assay on HS 578T breast it was 105%. In the assay on NCI/ADR-RES ovarian, the growth is 115%.
`COc1cc(C(=O)/C=C/c2c(-c3ccc(F)cc3)nc3ncccn23)cc(OC)c1OC`: the growth with SK-MEL-2 melanoma was 30.1%; in the assay on EKVX NSCLC, 52.3%; with SN12C renal, 60.8%; with UO-31 renal, 35.7%; in the assay on TK-10 renal, 78.2%; in the assay with ACHN renal, 47%. Moreover, the growth is 16.2% in the assay with CAKI-1 renal; 69.9% in the assay on A498 renal; 18.9% in the assay with CCRF-CEM leukemia; 50.7% in the assay on MOLT-4 leukemia; 9.6% (active) in the assay with SR leukemia; 11.3% in the assay with RPMI-8226 leukemia. Besides, the growth with OVCAR-8 ovarian is 48.3%; with OVCAR-4 ovarian it was 46.5%; in the assay on SK-OV-3 ovarian, 63.9%; in the assay with IGROV1 ovarian, 47.8%; in the assay on OVCAR-3 ovarian, 19.1%.
